Measurements published in PubChem BioAssay AID1851 (National Center for Advancing Translational Sciences (NCATS), 2009).
In all, about 16,000 compounds went through this assay and about 5,100 (32%) were called active. About 25% were inconclusive and are not listed. Calls follow the shape of the dose curve; as a rule, active = well fitted curve in the direction sought with a large enough effect; inconclusive = small, poorly fitted or top-dose-only effect, or effect the other way; inactive = no such curve, though single readings can be large or run the other way. The list shows a part of the results.

Target: Cytochrome P450 3A4 (Homo sapiens) (UniProt P08684)
Sequence (P08684 whole entry, looked up): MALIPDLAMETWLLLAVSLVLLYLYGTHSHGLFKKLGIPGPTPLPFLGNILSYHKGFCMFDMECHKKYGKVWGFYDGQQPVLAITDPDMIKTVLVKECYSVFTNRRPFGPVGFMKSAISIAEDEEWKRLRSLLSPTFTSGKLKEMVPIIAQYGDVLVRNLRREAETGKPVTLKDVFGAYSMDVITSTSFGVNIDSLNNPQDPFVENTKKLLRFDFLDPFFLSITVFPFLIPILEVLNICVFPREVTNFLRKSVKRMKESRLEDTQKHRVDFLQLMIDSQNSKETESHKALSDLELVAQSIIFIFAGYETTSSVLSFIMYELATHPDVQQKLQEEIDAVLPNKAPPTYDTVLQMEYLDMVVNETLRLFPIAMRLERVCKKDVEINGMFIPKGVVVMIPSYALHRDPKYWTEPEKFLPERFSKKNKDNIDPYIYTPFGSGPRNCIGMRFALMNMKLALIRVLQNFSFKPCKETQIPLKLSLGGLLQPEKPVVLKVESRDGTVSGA
Test: Cytochrome panel assay with activity outcomes
Settings: recombinant CYP, pro-luciferin dealkylation, luminescence, p450-cyp3a4; series mostly up to 57.1 µM
% is scaled to controls: 0 for no effect and ±100 for the full control effect.

Compound | activity, negative = inhibition | AC50
CC1(C)S[C@@H]2[C@H](NC(=O)[C@@H](NC(=O)N3CCNC3=O)c3ccccc3)C(=O)N2[C@H]1C(=O)O | – | inactive
COc1cccc(Cn2c(=O)c(CCc3ccccc3)nc3cnc(N4CCN(C)CC4)nc32)c1 | – | 15.8 µM (active)
COC(=O)c1ccc(N2CCN(CC(=O)c3ccc(-c4ccccc4)cc3)CC2)c([N+](=O)[O-])c1 | 15.7% [at 2.29 µM] (inactive) | –
CC(C)(C=O)Cc1cc(C(C)(C)C)c(O)c(C(C)(C)C)c1 | – | 12.6 µM (active)
C/C(CC(=O)NCc1ccco1)=N\NC(=O)Cc1cccc2ccccc12 | -8.55% [at 2.29 µM] (inactive) | –
O=[N+]([O-])c1ccc(/C=N/N/C(=N/c2ccccn2)c2ccccn2)cc1 | – | inactive
CO[C@@H]1COC(=O)[C@H]2CCCN2C(=O)[C@@H](C)COC(=O)C/C=C\[C@H]1C | -15.8% [at 11.4 µM] (inactive) | –
COC(=O)C1(C)C=C2C(=C(c3ccccc3)C(=O)C2C)CN1 (stereo not drawn) | – | 10 µM (active)
Cc1cc2nc(SCCOC(=O)Nc3ccc(Cl)cc3)nc(C)c2cc1C | – | inactive
O=C(O)c1ccc(S(=O)(=O)N=Nc2c(O)[nH]c3ccccc23)cc1 | 14.3% [at 11.4 µM] (inactive) | –
CN(C)c1nc(NCc2ccccc2)nc(N/N=C/c2ccc(Cl)cc2Cl)n1 | – | 2.24 µM (active)
COc1cccc(Cn2nnc3c(=O)[nH]c(C4CCCN(C(=O)c5ccccc5Cl)C4)nc32)c1 (stereo not drawn) | – | 2 µM (active)
O=C(O)/C=C/C(=O)Nc1ccccc1-c1ccccc1 | – | inactive
O=C(C/C=N/OCc1ccc(Cl)cc1Cl)c1ccc(Cl)cc1 | – | 25.1 µM (active)
O=C(O)C(Cc1ccccc1)Cc1ccccc1 | 5.23% [at 11.4 µM] (inactive) | –
CC1=CC(=O)CC(C)(C)[C@]1(O)/C=C\C(C)=C\C(=O)O | -1.41% [at 11.4 µM] (inactive) | –
CC(=O)OC[C@@H]1O[C@@H](O/N=C2/C[C@@H](O)[C@@H](O)[C@@H]3[C@@H]4C(=O)N(C(C)(C)C)C(=O)[C@H]4CC[C@@H]23)[C@H](OC(C)=O)[C@H](OC(C)=O)[C@@H]1OC(C)=O | -3.46% [at 11.4 µM] (inactive) | –
COc1cccc([C@@H]2Oc3ccc(OC)cc3C(=O)[C@H]2O)c1 | – | 3.98 µM (active)
Cc1oc(-c2ccccc2)cc1C(=O)Nc1ccc(N(C)C)cc1 | – | 17.8 µM (active)
CCc1cccc(NC(=O)CN(C)S(=O)(=O)c2cnc[nH]2)c1 | – | 2.51 µM (active)
FC(F)(F)c1ccccc1-c1cncnc1Nc1ccccc1 | – | 0.501 µM (active)
O=C(c1cc(Br)ccc1O)c1cc(Br)ccc1O | -18.8% [at 11.4 µM] (inactive) | –

Compound | activity, negative = inhibition | AC50
Cc1cc(NC(=O)NC(=O)c2ccc(F)cc2F)n[nH]1 | – | inactive
CO[C@H]1COC(=O)C/C=C\[C@@H](C)[C@H](OC)COC(=O)[C@H]2CCCN2C(=O)C/C=C\[C@@H]1C | -29.5% [at 11.4 µM] (inactive) | –
COCCn1c(=O)c(-c2cccs2)nc2cnc(OC)nc21 | – | 10 µM (active)
COc1ccc(C(=O)N2CCC[C@@]3(CCN(C(=O)Nc4ccccc4)C3)C2)cc1 | – | 15.8 µM (active)
CC(CC(=O)Nc1ccc(Cl)c([N+](=O)[O-])c1)c1ccccc1 (stereo not drawn) | – | 10 µM (active)
Cc1ccnc2nc(C(=O)OCC(=O)Nc3ccc4c(c3)OC(F)(F)O4)nn12 | – | inactive
FC(F)(F)c1nc(N2CCCC2)ncc1-c1nnnn1-c1ccccc1 | 21% [at 2.29 µM] (inactive) | –
CCn1c(SCC(=O)c2ccccc2)nnc1-c1cccs1 | – | 8.91 µM (active)
O=C(Nc1ccc(Cl)cc1C(F)(F)F)c1ccc(Cl)cc1 | – | inactive
Cc1ccccc1C(=O)c1cccn1CC(=O)NCc1ccco1 | – | 22.4 µM (active)
NNC(=O)CNC(c1ccccc1)c1cc(Br)ccc1NC(=O)c1ccccc1Br (stereo not drawn) | – | 0.794 µM (active)
CCOC(=O)C1=C(C)NC(=S)NC1c1cccc(O)c1 (stereo not drawn) | – | 1 µM (active)
CCOC(=O)c1oc2ccccc2c1NC(=O)c1ccc2c(c1)OCO2 | – | 2.24 µM (active)
O=C(O)C[C@H](Cc1ccccc1)C(=O)O | -6.62% [at 11.4 µM] (inactive) | –
Cc1ccc(-n2c(C)cc(C(=O)CSc3n[nH]c(N)n3)c2C)cc1 | – | 10 µM (active)
CCOC(=O)C(C(=O)NCc1ccc(C)cc1)c1ncc(C(F)(F)F)cc1Cl (stereo not drawn) | – | 1.26 µM (active)
N[C@@H](Cc1cc(-c2ccc(Cl)cc2Cl)cc(CP(=O)(O)O)c1O)C(=O)O | – | inactive
COc1ccccc1-c1cc(N(C)Cc2ccco2)ncn1 | – | inactive
CCOc1cc(C2NN=C(c3ccccc3)S2)ccc1OCc1ccccc1Cl (stereo not drawn) | 7.68% [at 2.29 µM] (inactive) | –
FC(F)(F)c1ccc(/C=N/N2CCN(Cc3cccc4ccccc34)CC2)cc1 | 15.5% [at 2.29 µM] (inactive) | –
CCCCNC(=S)NNC(=O)CCn1nc(C)c(Br)c1C | – | 4.47 µM (active)
CCCC[C@@H]1C[C@H]1C(NC(=O)c1ccco1)c1ccc(C(=O)OC)cc1 (stereo partly drawn) | – | 15.8 µM (active)

Compound | activity, negative = inhibition | AC50
COc1ccc(-c2nc(NC(=O)c3ccccc3)sc2-c2ccc([N+](=O)[O-])cc2)cc1 | 12.5% [at 2.29 µM] (inactive) | –
CC1CCN(CCCCOc2ccccc2[N+](=O)[O-])CC1 | -4.5% [at 2.29 µM] (inactive) | –
COc1ccc(CNc2cc(-c3ccccc3OC)ncn2)c(OC)c1 | – | 6.31 µM (active)
CN(C(=O)Cn1nnc(-c2cccc(C(F)(F)F)c2)n1)C1CCCCC1 | – | inactive
CC(C)CN1CCC2(CC1)CCN(C(=O)c1cccn1C)CC2 | – | inactive
O=S(=O)(Nc1ccc(Cc2ccncc2)cc1)c1cccs1 | – | 0.355 µM (active)
COc1ccc(NS(=O)(=O)c2cc(-c3nnnn3C)ccc2OC)cc1 | -15.9% [at 11.4 µM] (inactive) | –
COc1ccc(NC(=O)CSC2=NC(=O)CC(C)=N2)cc1 | – | inactive
CCc1ccc(/C=C\C(=O)N2CCc3ccccc3C2)cc1 | – | inactive
O=c1c(CCc2ccccc2)nc2cnc(Oc3cccc(Cl)c3)nc2n1C[C@H]1CCCO1 | – | 0.501 µM (active)
CCOc1ccc(/C=C/C(=O)Nc2ccc(OC)cc2[N+](=O)[O-])cc1 | – | inactive
Cc1n[nH]c(=S)n1/N=C/c1ccccc1OCc1ccc(Cl)cc1 | – | 1.26 µM (active)
O=c1c(-c2cc(F)cc(F)c2)nc2cnc(N3CCOCC3)nc2n1C1CC1 | – | inactive
CN(C)c1ccc(-c2cncnc2NCc2ccccc2)cc1 | – | 0.0316 µM (active)
Cc1ccc(C)c(S(=O)(=O)NC(CC(C)C)C(=O)O)c1 (stereo not drawn) | – | inactive
CCOc1ccc(-c2nn(-c3ccccc3)cc2/C=C2\SC(N)=NC2=O)cc1C | – | inactive
Cn1c(-c2sccc2OCc2ccccc2)n[nH]c1=S | – | inactive
COC(=O)Cn1c(=N)n(CCN2CCCCC2)c2ccccc21 | – | inactive
Nc1ncnc2c1nc(Sc1ccc(Cl)cc1)n2[C@@H]1O[C@H]2COP(=O)(O)O[C@@H]2[C@H]1O | – | inactive
CC(=O)C[C@H](c1ccc([N+](=O)[O-])cc1)c1c(O)c2ccccc2oc1=O | – | inactive
CN(C)C(=O)CN(c1ccc2c(c1)OCO2)S(C)(=O)=O | – | 25.1 µM (active)
COCCn1c(=O)c(-c2cccc(C#N)c2)nc2cnc(N3CCN(C)CC3)nc21 | – | inactive

Compound | activity, negative = inhibition | AC50
COc1cc([C@H](O)C(=O)O)ccc1O | – | inactive
Cc1ccc(Sc2ccc(NC(=O)c3ccc(S(C)(=O)=O)cc3Cl)cc2)cc1 | – | inactive
COc1ccc(C(=O)Nc2cccc(-c3cnc4ccccc4n3)c2)cc1 | – | 2.51 µM (active)
CN(CCc1ccc(Cl)c(Cl)c1)CCN1CCCCCC1 | – | 10 µM (active)
Cc1cc(NC(=O)C2CCCCC2)nc2c1c(=O)oc1ccccc12 | -4.81% [at 2.29 µM] (inactive) | –
Cn1cc(/C=C2/SC(=O)N(CC(=O)Nc3ccc4c(c3)OCO4)C2=O)c2ccccc21 | – | 0.2 µM (active)
Cc1cccc(Sc2c([N+](=O)[O-])ncn2C)n1 | – | inactive
N#CCCn1c(=O)c(-c2ccc(Cl)cc2)nc2cnc(N3CCOCC3)nc21 | – | inactive
COc1cc(NC(=O)COC(=O)c2nc3nc(C)cc(C)n3n2)cc(OC)c1 | 20% [at 2.29 µM] (inactive) | –
O=C(COc1ccc([N+](=O)[O-])cc1)NN=C1CCCC1 | – | 25.1 µM (active)
CC(=O)N(C[C@@H](C)C(=O)O)c1c(I)cc(I)c(N)c1I | -6.88% [at 25.6 µM] (inactive) | –
COc1ccc2[nH]cc(CCNc3ccnc(-c4ccc(N(C)C)cc4)n3)c2c1 | – | 5.01 µM (active)
COc1ccc(C(=O)Nc2ccc(NC(=O)c3ccco3)c(Cl)c2)cc1OC | -24% [at 11.4 µM] (inactive) | –
O=C1C=CC(=Nc2cccc3c(N=C4C=CC(=O)O4)cccc23)O1 | -24.5% [at 11.4 µM] (inactive) | –
COc1cccc(CN2C(=O)N(C(C)C)C(N(O)C(=O)NC(C)C)C2(C)C)c1OC (stereo not drawn) | -12.5% [at 2.29 µM] (inactive) | –
c1cncc(-c2nc(NCc3cccs3)c3ccccc3n2)c1 | – | 2 µM (active)
O=C(O)CCc1nc(-c2ccccc2-n2cccc2)no1 | – | 2.51 µM (active)
O=C1CCCC=C1[C@@H](O)C1CCCCC1 | -18.7% [at 11.4 µM] (inactive) | –
Cc1cc(C)n(-c2nnc(C)n2/N=C/c2ccccc2OCc2ccccc2Cl)n1 | – | 2.24 µM (active)
C[C@@]12CCC(=O)C=C1CC[C@@H]1[C@@H]2[C@H](O)C[C@]2(C)[C@@H]1CC[C@]2(O)C(=O)CO | -8.94% [at 25.6 µM] (inactive) | –
CCCN[C@@H](C)C(=O)Nc1ccccc1C | – | inactive
CCCCCC/C(C)=C1/SC(=S)NC1=O | -11.2% [at 2.29 µM] (inactive) | –
